Assay outcomes (PubChem BioAssay)
Bim-Bcl-B: human Bim-Bcl-B interaction inhibition | Q9HD36 | inhibition, % at 10 µM | hit rate 0.073% among 190,000 | bead-based flow cytometry, Bim peptide-Bcl-B binding
Target sequence (Q9HD36 whole entry, looked up): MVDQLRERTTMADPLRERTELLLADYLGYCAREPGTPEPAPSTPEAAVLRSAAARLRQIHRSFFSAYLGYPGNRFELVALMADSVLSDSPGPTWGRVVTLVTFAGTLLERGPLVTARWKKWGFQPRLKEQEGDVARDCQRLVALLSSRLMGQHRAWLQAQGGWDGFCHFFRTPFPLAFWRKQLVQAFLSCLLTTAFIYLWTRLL
Bim-Bcl-XL: human Bim-Bcl-XL interaction inhibition | Q07817 | Bim peptide-Bcl-XL binding, bead flow cytometry, fluorescence | inhibition, % at 10 µM | hit rate 0.04% among 190,000
Target sequence (Q07817 whole entry, looked up): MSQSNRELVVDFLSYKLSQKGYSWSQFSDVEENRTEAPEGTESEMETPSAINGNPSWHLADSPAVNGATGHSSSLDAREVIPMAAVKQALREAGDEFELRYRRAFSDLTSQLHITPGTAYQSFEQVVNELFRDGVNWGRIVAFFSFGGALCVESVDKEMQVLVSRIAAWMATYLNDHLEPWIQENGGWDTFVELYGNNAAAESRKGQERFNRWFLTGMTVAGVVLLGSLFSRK
Bim-Bfl-1: human Bim-Bfl-1 interaction inhibition; AID 1008; hit rate 0.12% among 190,000; inhibition, % at 10 µM; Q16548; Bead-based flow cytometry, Bim-Bfl-1 binding inhibition
Bcl-2 Bim block: inhibitors of Bim-Bcl-2 interaction, human | Bead-based flow cytometry, Bim peptide-Bcl-2 binding | inhibition, % at 10 µM | hit rate 0.06% among 190,000; in the data active = inhibition above about 40%
Target sequence (P10415 whole entry, looked up): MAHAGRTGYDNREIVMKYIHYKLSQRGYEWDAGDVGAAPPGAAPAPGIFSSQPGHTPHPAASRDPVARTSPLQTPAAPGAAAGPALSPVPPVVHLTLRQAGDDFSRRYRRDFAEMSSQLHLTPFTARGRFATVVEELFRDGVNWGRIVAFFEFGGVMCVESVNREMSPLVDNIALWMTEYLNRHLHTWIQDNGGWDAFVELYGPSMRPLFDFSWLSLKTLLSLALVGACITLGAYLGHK
Bim-Bcl-W: inhibitors of Bim-Bcl-W interaction, human; Q92843; bead-based flow cytometry, Bim peptide-Bcl-W binding; inhibition, % at 10 µM; hit rate 0.02% among 190,000;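 also: higher means less fluorescent Bim peptide bound to Bcl-W beads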
Furin inhibitor: inhibitors of human furin. hit rate 0.061% among 220,000. inhibition, % at 20 µM or 30 µM. purified furin, fluorogenic substrate cleavage; in the data active = inhibition above about 25%
Bim-BclXL dose: dose-response confirmed modulator of Bim binding to human Bcl-XL; shares compounds with Bim-Bfl-1; inhibition of binding at 100 µM; bead-based flow cytometry; 40 tested, under 10 active; call rule not given here
Large screens that a line does not name were inactive (follow-up assays come after a bar, where shown). Most compounds without a hit are left out; they make up all but 0.25% or so of the library. Rule as the data show it, unless noted: active = inhibition above about 40%.

COc1ccc(CN(C)CC(=O)NC(C)c2ccccc2)c(OC)c1 (stereo not drawn)	Bim-Bcl-B 60, Bim-Bfl-1 56, Bcl-2 Bim block 62
O=C(Nc1ccccc1)N(CCN1CCOCC1)Cc1ccccc1F	Furin inhibitor 30
Cc1ccc(S(=O)(=O)/N=C2/C=C(Sc3ncn[nH]3)C(=O)c3ccccc32)cc1	Bim-Bfl-1 62
CC/C(C)=N/Oc1nc(C)cc(C)n1	none (no result: Bim-Bcl-B, Bim-Bcl-XL, Bim-Bfl-1, Bcl-2 Bim block, Bim-Bcl-W)
CCOc1c(Cl)cc(CNc2ccc(N3CCCC3)cc2)cc1OC	Bim-Bfl-1 41
O=C1CCC([N+](=O)[O-])C(c2cccc(Br)c2)N1 (stereo not drawn)	none
CN(CCO)c1cc(Sc2nc3ccccc3s2)c2nonc2c1[N+](=O)[O-]	Bim-Bfl-1 50 | Bim-BclXL dose inactive
O=c1c2c(n3nnnc3n1Cc1ccccc1)-c1ccccc1CC21CCCC1	Bim-Bcl-B 69 | Bim-BclXL dose inactive
COc1ccccc1NC1=C(NC(C)=O)C(=O)c2ccccc2C1=O	Bim-Bfl-1 42 | Bim-BclXL dose inactive
c1ccc(-c2ccc(-c3cn4c(n3)CCC4)cc2)cc1	none
COc1ccc(Nc2nc(-c3c(C)nc4ncccn34)cs2)cc1	none
COc1ccc(C(=O)Nc2ccccc2C(=O)NC(Cc2ccc(O)cc2)C(=O)NNC(=O)c2ccncc2)cc1 (stereo not drawn)	none
N=C1C(c2nc3ccccc3s2)=C(O)CN1Cc1ccccc1	Bim-Bcl-B 83, Bim-Bfl-1 68, Bcl-2 Bim block 85
CN1CCc2cccc3c2[C@@H]1Cc1ccc(O)c(O)c1-3	Bim-Bfl-1 40, Bcl-2 Bim block 40, Bim-Bcl-W 51
O=C(NC1=C(Nc2ccc(Cl)cc2)C(=O)c2ccccc2C1=O)c1ccccc1	none
O=C1CCCC2(O)C1C(c1cccc(Br)c1)NC(=O)N2Cc1ccccc1 (stereo not drawn)	Bim-Bcl-XL 49
Nc1cc(=O)[nH]c(=O)n1Cc1ccccc1	none
N#C/C(=C\c1ccc(-c2ccccc2[N+](=O)[O-])o1)C(N)=O	none (no result: Bim-Bcl-B, Bim-Bcl-XL, Bim-Bfl-1, Bcl-2 Bim block, Bim-Bcl-W)
CCOc1ccc2oc(-c3ccccc3)c(C(=O)N3CCN(C)CC3)c2c1	none
CCOc1cc(/C=C2/N=C(C)C(C(=O)OC)=C2O)ccc1O	Bim-Bcl-B 44, Bim-Bfl-1 58, Bcl-2 Bim block 59, Bim-Bcl-W 59
Cc1ccc(S(=O)(=O)/N=C2/C=C(Sc3ncn[nH]3)C(=O)c3ccccc32)c(C)c1	Bim-Bfl-1 69
CCN1/C(=C/c2ccc3cc(C)cc(C)c3[n+]2CC)Sc2cc(C)ccc21	Bim-Bfl-1 45
O=C(/C=C/c1ccc(-c2ccccc2[N+](=O)[O-])o1)c1ccccc1	none | Bim-BclXL dose inactive
COc1ccc(N2CCN(C(=O)CSc3nnc(-c4ccco4)n3C)CC2)cc1	none
O=C(CNC(=O)c1ccco1)NCC(=O)OCc1ccccc1Br	Bcl-2 Bim block 89 (no result: Bim-Bcl-B, Bim-Bfl-1)
Nc1c(C(=O)NC2CC2)sc2nc3c(c(-c4ccco4)c12)CC/C3=C/c1ccco1	Bim-Bfl-1 56, Bcl-2 Bim block 43
COc1ccc2oc(-c3ccccc3)c(C(=O)N3CCOCC3)c2c1	Bim-Bcl-B 81, Bim-Bfl-1 60, Bcl-2 Bim block 80
O=C(Nc1ccc(Cl)c(C(F)(F)F)c1)NC1CC2CCCC(C1)N2C1CC1 (stereo not drawn)	none (no result: Bim-Bcl-B, Bim-Bcl-XL, Bim-Bfl-1, Bcl-2 Bim block, Bim-Bcl-W)
O=C(O)/C=C/C(=O)NNC(=O)c1ccc(Br)cc1	Bim-Bcl-XL 41
O=C1CN(C(=S)NC(=O)c2ccc(-c3ccccc3)cc2)CCN1	none
COC1=C(Nc2ccccc2OC)C(=O)c2ccccc2C1=O	none (no result: Bim-Bcl-B, Bim-Bcl-XL, Bim-Bfl-1, Bcl-2 Bim block, Bim-Bcl-W)
COc1cccc(NC(=O)c2cc(OC)c(OC)c(OC)c2Br)c1	none
O=C1/C(=C\c2ccc(-c3ccccc3Cl)o2)SC(=S)N1CC1CCCO1 (stereo not drawn)	Bcl-2 Bim block 45
CCOC(=O)N1CCC(n2c(SCC(=O)c3ccccc3)nc3ccsc3c2=O)CC1	none
CCC(C)[C@H](NC(=O)Nc1ccccc1F)C(=O)OC (stereo partly drawn)	none (no result: Bim-Bcl-B, Bim-Bcl-XL, Bim-Bfl-1, Bcl-2 Bim block, Bim-Bcl-W)
C=CSc1sc(Cl)c(N2CCOCC2)c1[N+](=O)[O-]	none
C=CCN(C)NC(=S)Nc1ccccc1	none
C=CS(=O)(=O)c1sc(Cl)c(N2CCOCC2)c1[N+](=O)[O-]	Bim-Bfl-1 48 | Bim-BclXL dose inactive
COc1ccc(/C=C2\CCCc3c2nc2ccccc2c3C(=O)OCC(=O)c2c(N)n(C)c(=O)n(C)c2=O)cc1	none
O=C(CCn1c(=S)oc2ccccc21)NC1CCCCCCC1	none (no result: Bim-Bcl-B, Bim-Bcl-XL, Bim-Bfl-1, Bcl-2 Bim block, Bim-Bcl-W)
O=C(COc1ccc(Cl)cc1Cl)NC(=O)N1CCCCC1	Furin inhibitor 32
CC1CN(c2nc3ccccn3c(=O)c2/C=C(\C#N)S(=O)(=O)c2ccccc2)CC(C)O1 (stereo not drawn)	Furin inhibitor 31
CC(C)CCNC(=O)C(c1cccnc1)N(CCc1ccccc1)C(=O)Cn1nnc2ccccc21 (stereo not drawn)	none
CCN(CC)CCCN1CC(O)=C(c2nc3ccccc3s2)C1=N	none
COc1ccc(C(=O)NC(=S)N2CCNC(=O)C2)cc1Br	Bim-Bcl-B 70, Bim-Bfl-1 71, Bcl-2 Bim block 79
Nc1cc(=O)[nH]c(=O)n1Cc1ccco1	Furin inhibitor 26
Cc1onc(-c2ccc(Cl)cc2Cl)c1-c1csc(N/N=C/c2ccccc2Cl)n1	none (no result: Bim-Bcl-B, Bim-Bcl-XL, Bim-Bfl-1, Bcl-2 Bim block, Bim-Bcl-W)
CC1CCN(c2ccc(NC(=O)c3cccnc3Cl)cc2)CC1	none
CC(C)c1ccc(S(=O)(=O)/N=C2/C=C(Sc3ncn[nH]3)C(=O)c3ccccc32)cc1	none
Cc1ccc(N2C(=O)c3cccc4c(Oc5ccccc5[N+](=O)[O-])ccc(c34)C2=O)c(C)c1	none
CCN(CCn1cccn1)Cc1c(C(=O)N2C[C@@H](C)O[C@@H](C)C2)nc2ccc(Cl)cn12	none
O=C1CCCC(O)=C1C=Nc1cccc(C(F)(F)F)c1	Furin inhibitor 26
CCn1c(SCC(=O)O)nnc1-c1ccccc1OC	none
CC1CCN(c2ccc(NC(=O)c3cccnc3)cc2)CC1	Furin inhibitor 25
NC(=O)c1ccccc1N/C=C/C(=O)c1ccc(F)cc1	Furin inhibitor 27
O=C(Nc1ccc(S(=O)(=O)Nc2ccccn2)cc1)C(F)(F)F	none
COC(=O)c1c(NC(=O)COc2ncnc3ccccc23)sc(C)c1C	Bim-Bcl-B 55
Cc1nc2ncccn2c1-c1csc(Nc2ccccc2)n1	Bim-Bcl-XL 44
O=C(NCc1ccco1)C1CC2CCC1C2 (stereo not drawn)	Bim-Bcl-XL 47
O=C(NC1=C(NC2CCS(=O)(=O)C2)C(=O)c2ccccc2C1=O)c1ccccc1 (stereo not drawn)	Bim-Bfl-1 56
CCN1/C(=C\c2ccc3cc(C)ccc3[n+]2CC)Sc2cc(C)c(C)cc21	none
COc1cccc(N=CC2=C(O)CCCC2=O)c1	none
O=C(CCc1ccccc1)N1CCN(c2ccccn2)CC1	Bim-Bcl-B 43
